In the supplement of paper PMC9262897, “Low-cost anti-mycobacterial drug discovery using engineered E. coli” (Nature Communications, 2022):
Structures can show the parent of a compound that is named as a salt. ± gives the standard deviation of the averaged measurements.

system: E. coli TESEC Mtb Asd; test: growth (OD600 after 10 h); higher = more growth (less inhibition); conditions: arabinose induction (level): High; compound 0.1 mM; raw OD600 reference: median of DMSO wells 0.331, cell-free background 0.041
Protocol: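 TESEC E. coli strains in which the native enzyme is deleted and replaced by arabinose-inducible Mtb Asd, DapB, CysH or TrpD, each grown in its selective medium. Strains were screened against the Prestwick library at 0.1 mM and 1% DMSO in 384-well format at low and high arabinose induction. Growth is read as OD600 after 10 h in triplicate.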

Point of comparison: CCCCNC(=O)NS(=O)(=O)c1ccc(C)cc1 [Tolbutamide], growth 0.222 ± 0.016. Against it:
- CN1CCCC(n2nc(Cc3ccc(Cl)cc3)c3ccccc3c2=O)CC1 (stereo not drawn) [Azelastine HCl] — lower, 0.157 ± 0.025
- COC(=O)Nc1nc2ccc(SC(C)C)cc2[nH]1 [Methiazole] — higher, 0.365 ± 0.093
- CS(=O)(=O)OCCCCOS(C)(=O)=O [Busulfan] — higher, 0.378 ± 0.022
- Fc1ccc([C@@H]2CCNC[C@H]2COc2ccc3c(c2)OCO3)cc1 [Paroxetine Hydrochloride] — lower, 0.133 ± 0.0029
- CC1(C)O[C@@H]2C[C@H]3[C@@H]4C[C@H](F)C5=CC(=O)C=C[C@]5(C)[C@H]4[C@@H](O)C[C@]3(C)[C@]2(C(=O)CO)O1 [Flunisolide] — higher, 0.342 ± 0.064
- CNCCc1ccccn1 [Betahistine mesylate] — within error, 0.299 ± 0.087
- CC(C(=O)O)c1ccc(C(=O)c2cccs2)cc1 (stereo not drawn) [Suprofen] — higher, 0.368 ± 0.056
- CCCCCCCCNC(C)C(O)c1ccc(SC(C)C)cc1 (stereo not drawn) [Suloctidil] — within error, 0.191 ± 0.016
- CCCc1cc(C(N)=S)ccn1 [Prothionamide] — within error, 0.231 ± 0.011
- CCC[C@@H]1C[C@@H](C(=O)N[C@@H]([C@H]2O[C@H](SC)[C@H](O)[C@@H](O)[C@H]2O)[C@@H](C)O)N(C)C1 [Lincomycin hydrochloride] — lower, 0.151 ± 0.017
- C[C@]12CC[C@@H]3c4ccc(O)cc4C[C@@H](CCCCCCCCC[S+]([O-])CCCC(F)(F)C(F)(F)F)[C@H]3[C@@H]1CC[C@@H]2O (stereo partly drawn) [Fulvestrant] — higher, 0.379 ± 0.022
- CN(C)CCCSC(=N)N [Dimaprit dihydrochloride] — within error, 0.255 ± 0.035
